In PubChem BioAssay (NCATS):
Results filed as inconclusive are left out. Activity calls are given as the source filed them. Calls follow the shape of the dose curve; as a rule, active = well fitted curve in the direction sought with a large enough effect; inconclusive = small, poorly fitted or top-dose-only effect, or another doubt; inactive = no such curve, though single readings can be large; an effect the other way counts as inactive or inconclusive.

Experiments:
[1] = qHTS assay for measurement of the activity of small molecule inhibitors on Zika virus induced Caspase-3 activity in human iPSC derived neural progenitor cells (hNPCs) (AID 1224857); also: nearly all actives have a fitted effect of over 65% in size
Procedure, shortened: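 Quantitative HTS format: human iPSC neural progenitors, 1 h compound pretreatment, ZIKV 2 FFU/cell for 6 h at 37 C. Percent inhibition derived from luminescent caspase-3/7 signal between uninfected and infected controls.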

[2] = qHTS assay for measurement of the activity of small molecule inhibitors on Zika virus induced Caspase-3 activity in human astrocytoma cells (AID 1224859)
Procedure, shortened: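 Readout is luminescence from Caspase-Glo 3/7 added after a 6 h ZIKV infection (2 FFU/cell) of compound-pretreated (1 h) SNB-19 cells; data expressed as % inhibition versus uninfected and infected wells.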

[3] = qHTS assay to identify small molecule inhibitors of chordoma cells - UCH-1 (AID 1259355); also: nearly all actives have a fitted effect of over 55% in size
Procedure, shortened: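 Luminescent ATP read-out (CellTiter-Glo, 30min at room temperature) measured viability of UCH-1 cells exposed for 48hr to test drugs at 15 concentrations, co-dosed with a five-agent combination of auranofin, camptothecin, doxorubicin, rubitecan and topotecan.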

[4] = qHTS assay to identify small molecule inhibitors of chordoma cells - UCH-2 (AID 1259356); also: series mostly up to about 46 µM
[5] = P-glycoprotein substrates identified in KB-8-5-11 adenocarcinoma cell line, qHTS therapeutic library screen (AID 1346987); details: outcome: dose series up to 44.5 µM; also: series mostly up to about 44 µM; nearly all actives have a fitted effect of over 65% in size
Procedure, shortened: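 Steps: plate 500 KB-8-5-11 cells/well in DMEM + 10% FCS (colchicine removed); pin compounds in dose-response; incubate 72 h, 37 degree C, 5% CO2; add CellTiter-Glo, 5 min; read luminescence.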

[6] = NS1 protein of Zika virus - qHTS assay to identify small molecule inhibitors in human HEK 293 cells (AID 1347053); also: series mostly up to about 46 µM; nearly all actives have a fitted effect of over 55% in size
Procedure, shortened: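 HEK 293; 20 h pre-culture, 37 C/5% CO2; cpd 1 h pre-infection; ZIKV MR766, MOI = 0.5, 24 h, 37 C; TR-FRET NS1 readout (two anti-NS1 Abs); norm. to no-virus vs infected.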

[7] = qHTS of pediatric cancer cell lines to identify multiple opportunities for drug repurposing: Primary screen for TC32 cells (AID 1347089); also: nearly all actives have a fitted effect of over 60% in size
Procedure, shortened: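 Measured quantity: luminescence from CellTiter-Glo, reflecting metabolically active TC32 cells following 48 h of compound. Curves came straight from multi-point titrations, with 8 or 11 points in primary and 11 in confirmatory screening.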

[8] = qHTS of pediatric cancer cell lines to identify multiple opportunities for drug repurposing: Primary screen for DAOY cells (AID 1347090); also: series mostly up to about 46 µM; nearly all actives have a fitted effect of over 55% in size
Procedure, shortened: (§1)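 Eight- or eleven-point concentration series, 48 h treatment at 37 degrees C in growth media; readout CellTiter-Glo luminescence. Potency and efficacy were taken from the concentration-response curves.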

[9] = qHTS of pediatric cancer cell lines to identify multiple opportunities for drug repurposing: Primary screen for SJ-GBM2 cells (AID 1347091)
Procedure, shortened: as §1

[10] = qHTS of pediatric cancer cell lines to identify multiple opportunities for drug repurposing: Primary screen for A673 cells (AID 1347092); also: nearly all actives have a fitted effect of over 45% in size
Procedure, shortened: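 Cells are plated, rested 5 h, dosed by pintool, incubated 48 h, then lysed with CellTiter-Glo and read by luminescence. DMSO is the neutral control; bortezomib at 2.3 uM final is the positive control.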

[11] = qHTS of pediatric cancer cell lines to identify multiple opportunities for drug repurposing: Primary screen for BT-37 cells (AID 1347094); also: series mostly up to about 57 µM
Procedure, shortened: (§2)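 CRCs from 8- or 11-point titrations (lowest final 0.59 nM NPC, 0.78 nM MIPE). Cell viability: CellTiter-Glo after 48 h incubation, 15 min room-temperature development, luminescence imaging.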

[12] = qHTS of pediatric cancer cell lines to identify multiple opportunities for drug repurposing: Primary screen for NB-EBc1 cells (AID 1347095)
Procedure, shortened: as §2

[13] = qHTS of pediatric cancer cell lines to identify multiple opportunities for drug repurposing: Primary screen for U-2 OS cells (AID 1347096); also: nearly all actives have a fitted effect of over 50% in size
Procedure, shortened: (§3)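 Cells (500-1,000/well) in growth media were settled 5 h at 37 degrees C, then given compounds for 48 h. Viability was read as CellTiter-Glo luminescence. Primary runs used MIPE at 11 points (0.78 nM-46 µM) and NPC at 8 points (0.59 nM-46 µM); follow-ups used 11 points.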

[14] = qHTS of pediatric cancer cell lines to identify multiple opportunities for drug repurposing: Primary screen for SK-N-SH cells (AID 1347098);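 also: DMSO served as neutral control and bortezomib at 2.3 µM as positive control; nearly all actives have a fitted effect of over 65% in size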
Procedure, shortened: (§4)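 Cells (500-1,000/well) rested 5 h, then received compounds for 48 h; metabolically active cells were measured by CellTiter-Glo luminescence. Final concentrations spanned up to 46 µM (MIPE, 11-point) or 0.59 nM-46 µM (NPC, 8-point) in primary screens, 11-point in follow-ups.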

[15] = qHTS of pediatric cancer cell lines to identify multiple opportunities for drug repurposing: Primary screen for NB1643 cells (AID 1347099); also: nearly all actives have a fitted effect of over 50% in size
Procedure, shortened: as §2

[16] = qHTS of pediatric cancer cell lines to identify multiple opportunities for drug repurposing: Primary screen for LAN-5 cells (AID 1347100)
Procedure, shortened: as §3

[17] = qHTS of pediatric cancer cell lines to identify multiple opportunities for drug repurposing: Primary screen for BT-12 cells (AID 1347101); also: nearly all actives have a fitted effect of over 25% in size
Procedure, shortened: as §4

[18] = qHTS of pediatric cancer cell lines to identify multiple opportunities for drug repurposing: Primary screen for SK-N-MC cells (AID 1347093); also: series mostly up to about 46 µM
Procedure, shortened: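 Metabolically active cells were quantified by ATP-dependent luminescence (CellTiter-Glo, 15 min at room temperature) following 48 h treatment. Cells had been plated at 500-1,000 per well and settled for 5 h beforehand.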

[19] = qHTS of pediatric cancer cell lines to identify multiple opportunities for drug repurposing: Primary screen for Saos-2 cells (AID 1347097); also: nearly all actives have a fitted effect of over 40% in size
Procedure, shortened: as §2

Measured: Potency

O=C(O)c1ccccc1C(=O)Nc1ccc(S(=O)(=O)Nc2nccs2)cc1
not listed: [18] | [19]
inactive: all other assays above

Cc1ccc(S(=O)(=O)NC(=O)NC2CCCCCCC2)cc1
not listed: [14] | [18] | [19]
inactive: all other assays above

O=C(O)Cn1c(C(=O)Nc2nc(-c3ccccc3Cl)cs2)cc2ccccc21
not listed: [18] | [19]
inactive: all other assays above

C[n+]1ccccc1/C=N/O
not listed: [19]
inactive: all other assays above

Cc1c(I)c(=O)n(-c2ccccc2)n1C
not listed: [18] | [19]
inactive: all other assays above

Cc1ccc(S(=O)(=O)NC(=O)NC2CCCCC2)cc1
not listed: [17] | [18] | [19]
inactive: all other assays above

OCC(O)CS (stereo not given)
not listed: [14] | [17] | [19]
inactive: all other assays above

OC[C@@H](O)[C@@H](O)[C@H](O)[C@H](O)CO
not listed: [14] | [18] | [19]
inactive: all other assays above

Cc1c(C(=O)NCCO)[n+](=O)c2ccccc2n1[O-]
not listed: [18]
inactive: all other assays above

O=C(O)Cc1cn(-c2ccccc2)nc1-c1ccc(Cl)cc1
not listed: [14] | [18]
inactive: all other assays above

C=CCN1C[C@H](C(=O)N(CCCN(C)C)C(=O)NCC)C[C@@H]2c3cccc4[nH]cc(c34)C[C@H]21
not listed: [18] | [19]
inactive: all other assays above

O=C1c2cccc(O)c2C(=O)c2c(O)cccc21
not listed: [5] | [12] | [16] | [18]
inactive: all other assays above

CN1C(C)(C)CCCC1(C)C
not listed: [5] | [14] | [19]
inactive: all other assays above

O=c1[nH]cnc2nc[nH]c12
not listed: [9] | [12]
inactive: all other assays above

Cc1ccc2c(c1)c1c3n2CCNC3CCC1 (stereo not given)
not listed: [7]
inactive: all other assays above

COc1ccc(O)cc1
not listed: [7] | [19]
inactive: all other assays above

Cc1cccc(C)c1NC(=O)CC12CCCN1CCC2
not listed: [5] | [14]
inactive: all other assays above
